Laboratory results published in the supplement of paper PMC10338343.
± gives the standard deviation.

Columns and labels:
[1] = test system: MILI (PIWIL2) piRISC loaded with L1MC piRNA (26 nt); experiment: pre-steady-state target cleavage rate (min^-1); guide: L1MC piRNA 5'p-UAACUAAAUACUAUGCAAGCUGUAGG; higher = faster piRNA-guided slicing of the target; conditions: auxiliary factor: 500 nM mouse GTSF1;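 also: 1 nM active piRISC with 0.1 nM target library at 33 °C single turnover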
In short: (§1)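 Reactions were run for 0–8 or 0–960 min at 33 °C in HEPES–potassium acetate buffer, combining 1 nM active affinity-purified piRISC with one synthetic guide, […] transcribed, DNA-blocked target RNA library and, in some cases, 500 nM GTSF1 partner protein. Sequencing of uncleaved targets followed, with normalisation to depth and to weakly complementary targets. Three trials were pooled, k3 was capped at 0.0001 min^-1, and the pre-steady-state cleavage rate was taken from a burst-and-steady-state fit.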

[2] = test system: EfPiwi piRISC loaded with L1MC piRNA (26 nt); experiment: pre-steady-state target cleavage rate (min^-1); auxiliary factor: 500 nM Ephydatia muelleri Gtsf1; guide: L1MC piRNA 5'p-UAACUAAAUACUAUGCAAGCUGUAGG; MIWI and MILI are mouse PIWI proteins and EfPiwi is from a freshwater sponge; tags in brackets are library labels; higher = faster piRNA-guided slicing of the target
In short: as §1

Sequence | pre-steady-state target cleavage rate [1] | pre-steady-state target cleavage rate [2]
UCCUGCUACAGGUUGCAUAGAAUUUAGUUA | 0.0387 ± 0.0083 | 0.00649 ± 0.0018
UCCUGGUACACCUUGCAUAGUAUUUAGAUA | 0.0475 ± 0.016 | 0.00278 ± 0.0024
UCCUGGAUGUGCUUCCAUAGUAUUUAGUAA | 0.0304 ± 0.012 | 0.00486 ± 0.003
UCCUGGAUCAGCUUGCAUAGUAAUUAGAAA | 0.0807 ± 0.02 | 0.00582 ± 0.0028
UCCUGCUAGAGCUUGCAUACUAUUUAGUUA | 0.0842 ± 0.018 | 0.00515 ± 0.0018
UCCUCCUAGUCCUUGCAUAGUAUUUAGAAA | 0.0654 ± 0.017 | 0.00217 ± 0.0013
UCCUGGUACAGCUUGCAAAGUAUUUUCAAA | 0.0283 ± 0.012 | 0.00424 ± 0.0036
UCCUCCUACAGCUUGCAUACUAUUUACUUA | 0.0688 ± 0.016 | 0.00621 ± 0.0047
UCCUCCUACAGCUUGCAUAGUAUUAUCUUA | 0.105 ± 0.025 | 0.00351 ± 0.0027
UCCUCCAACAGCUUGCAUAGUAUUUACUUA | 0.122 ± 0.022 | 0.00475 ± 0.0037
UCCUGGUACUCCUUGCAUAGUAUUUAGUAA | 0.131 ± 0.032 | 0.00302 ± 0.002
UCCUGGAUGUGCUUCCAUAGUAUUUAGUUA | 0.0271 ± 0.0077 | 0.00277 ± 0.0019
UCCUGGAACAGCUUGCAUAGCAUUUAGUUA | 0.0886 ± 0.013 | 0.00399 ± 0.0015
UCCUGGAUCAGCUUGCAUAGUAUUAAGUAA | 0.178 ± 0.03 | 0.00602 ± 0.0026
UCCUGGAACACGUUGCAUAGUAUUUAGUAA | 0.254 ± 0.036 | 0.00365 ± 0.0034
UCCUGCUACAGCUAGCAUAGUAUUUAGAUA | 0.151 ± 0.028 | 0.00409 ± 0.0015
UCCUCCUACAGGUUGCAUAGUAUUUAGAAA | 0.12 ± 0.023 | 0.00461 ± 0.0014
UCCUGGAACAGCUUGCAUAGUUUUUUGUUA | 0.0493 ± 0.014 | 0.00325 ± 0.0013
UCCUGGUACAGCUUGCAUAGUAAUUUGUUA | 0.18 ± 0.05 | 0.00282 ± 0.0025
UCCUCGUACAGCUUGCAUAGUAUUUAGAUA | 0.177 ± 0.025 | 0.00437 ± 0.0019
UCCUGGAUGUCCUUGCAUAGUAUUUAAUUA | 0.0833 ± 0.017 | 0.00439 ± 0.003
UCCUGGUACAGCUUGCAUAGAAUUAAGUUA | 0.0989 ± 0.03 | 0.00454 ± 0.0027
UCCUGGAUGUGCUUGCAUAGCAUUUAGUUA | 0.0436 ± 0.012 | 0.00505 ± 0.0018
UCCUCCUACAGCUUGCAUAGUUUUUACUUA | 0.036 ± 0.0086 | 0.00304 ± 0.0026
UCCUGGAACAGGAUGCAUAGUAUUUAGAAA | 0.0732 ± 0.017 | 0.00257 ± 0.0016

Sequence | pre-steady-state target cleavage rate [1] | pre-steady-state target cleavage rate [2]
UCCUGCUACAGCUUGCAUAGUAUUAAGUAA | 0.172 ± 0.042 | 0.00315 ± 0.0016
UCCUGCAACAGCUUGCAUAGUAUUUAGAUA | 0.125 ± 0.024 | 0.00372 ± 0.002
UCCUGGUACAGCUUGCAUAGUAUUUAGGUA | 0.0562 ± 0.015 | 0.00463 ± 0.0022
UCCUGCUACAGCUUGCUUAGUAUUUUGUUA | 0.156 ± 0.027 | 0.0127 ± 0.004
UCCUGGAACAGCUUGCAUUGUAUUUAGAAA | 0.115 ± 0.028 | 0.00376 ± 0.0021
UCCUGCUACAGGAUGCAUAGUAUUUAGAAA | 0.0163 ± 0.0074 | 0.00248 ± 0.0014
UCCUGGAACAGCUUGCAUAGAAUUUUGUUA | 0.0296 ± 0.01 | 0.00229 ± 0.0021
UCCUGCUACAGCUUGCAUAGUAUUUAGCUUA | 0.161 ± 0.037 | 0.00522 ± 0.0019
UCCUGCUUCAGCUUCCAUAGUAUUUAGUUA | 0.0549 ± 0.018 | 0.00322 ± 0.0013
UCCUGGAACAGCAUGCAUAGUAUUUUGUUA | 0.116 ± 0.017 | 0.00267 ± 0.0022
UCCUCCUACUGCUUGCAUAGUAUUUACAAA | 0.0424 ± 0.011 | 0.0028 ± 0.0021
UCCUGGAACAGCUUGCAUAGUAAUUAGAAA | 0.0609 ± 0.018 | 0.00338 ± 0.0026
UCCUGGAUGUCCUUGCAUAGUAUUUGAGUUA | 0.169 ± 0.043 | 0.00517 ± 0.0037
UCCUGCUACUGCUUGCAUAGUAUUUAGAAA | 0.0315 ± 0.0099 | 0.00545 ± 0.0023
UCCUGGAACAGCUUGCAUAGUAUUAUGAAA | 0.0563 ± 0.02 | 0.00336 ± 0.0021
UCCUGCUACAGCUUGCAUAGUAUUUAGGUA | 0.143 ± 0.034 | 0.00342 ± 0.0016
UCCUGCUACAGCUUGCAAUAGUAUUUAGUUA | 0.0355 ± 0.0093 | 0.006 ± 0.0018
UCCUCCUACACCUUGCAUAGUAUUUAGAUA | 0.161 ± 0.044 | 0.004 ± 0.0023
UCCUGGAACAGCUUGCAUAGUUAUUAGUUA | 0.0369 ± 0.0099 | 0.00251 ± 0.0017
UCCUGCUACAGCUUGCUUAGUAUUUAGAAA | 0.0602 ± 0.019 | 0.00409 ± 0.0022
UCCUGGAACAGCUUGCAUAGUUUUUAGAUA | 0.0168 ± 0.0068 | 0.00205 ± 0.0016
UCCUGGAUGUCCUUGCAUAGUAUUUAGGUA | 0.0702 ± 0.017 | 0.00431 ± 0.0026
UCCUGGAACAGCUUGCAUAGUAUUAAGUAA | 0.0909 ± 0.024 | 0.00572 ± 0.0023
UCCUGCUACAGCUUGCAUACUAUUUAGAAA | 0.0482 ± 0.015 | 0.00298 ± 0.0021
UCCUGGAUCAGCUUGCAUAGUAUUUACAUA | 0.0335 ± 0.0081 | 0.00271 ± 0.0021
